# Compounds with a hit are over-represented: about 2.2% of the library has one in this group of screens.
# Abeta yeast res = restores growth of yeast expressing A-beta42 peptide | yeast expressing A-beta42, growth rescue, OD600, 48 h; response scale: 0% DMSO, 100% iron-clioquinol control | Potency, µM (doses to about 46.1 µM), hits mostly activators | 0.063% of 410,000 active; note: nearly all actives have a fitted effect of over 55% in size
#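 Yeast growth medium received pinned compounds, then yeast cells expressing toxic A-beta were added; plates incubated at 30 C for 48 hr. Growth read as absorbance at 600 nm, normalized to DMSO and equimolar FeCl3 plus clioquinol controls.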
# aSyn rescue = alpha-synuclein toxicity inhibition in yeast; AID 652106; Yeast expressing alpha-synuclein, growth rescue, BacTiter-Glo, 24 h; 0.14% of 370,000 active; Potency, µM (series often up to 46.1 µM), inactives show at the highest dose growth rescue (activation), actives largely listed as activators; note: % of control where 0% means no effect; nearly all actives have a fitted effect of over 65% in size
#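 Rescue of yeast growth: cells expressing toxic alpha-synuclein, induced in galactose at OD600 0.02, incubated with compound 24 h at 30 C. ATP luminescence quantified growth; inhibitors of toxicity appear as activators.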
# TDP-43 yeast inh = inhibitors of TDP-43 toxicity in yeast. TDP-43 expressing yeast growth rescue, BacTiter-Glo, 24 h. Potency, µM (top dose mostly 46.1 µM), for the others: at the top dose growth rescue (activation), actives largely listed as activators. 1.8% of 410,000 active; note: % of control where 0% means no effect; nearly all actives have a fitted effect of over 50% in size
#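 Galactose-induced TDP-43 yeast, OD600=0.02, compound pinned; 24 hr, 30 deg C; BacTiter-Glo luminescence for growth. Inhibitors of TDP-43 toxicity read as activators.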
# Mito fusion yeast = mitochondrial division inhibition or fusion activation | S. cerevisiae fusion-defective mutant growth rescue, CellTiterGlo 48 h | Potency, µM (highest dose often 46.1 µM), without a hit: at the highest dose growth rescue (activation), actives largely listed as activators | 0.23% of 320,000 active; note: % of control where 0% means no effect; nearly all actives have a fitted effect of over 45% in size
#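 Read-out: ATP-based luminescence (CellTiterGlo, 10 min ambient) reporting growth of fusion-defective ts yeast after 48 hours at 37C on glycerol/ethanol YPEG medium in the presence of compound.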
# FUS suppressor = rescues growth of FUS-expressing yeast | S. cerevisiae FUS-expressing, growth rescue, OD600, 24 h | Potency, µM (titrated, usually from 76.6 µM), most hits filed as activators | 0.24% of 390,000 active;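 note: plate controls were DMSO vehicle for no effect and reference control for full effect; nearly all actives have a fitted effect of over 55% in size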
#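 S. cerevisiae expressing FUS from galactose induction served as the toxicity model. Growth after 24hr at 30C, read as absorbance at 600 nm, indicates suppression of toxicity; compounds dosed at several concentrations.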
# Starred values were filed as active, the others as inactive; i = inactive; ? = inconclusive; . = no result given; ! = not active in a repeat; [ ] = dose if it differs, or a comment. Calls come from the whole dose curve; as a rule, active = well fitted curve in the direction sought with a large enough effect; inconclusive = small, poorly fitted or top-dose-only effect, or another doubt; inactive = no such curve, though single readings can be large; an effect the other way counts as inactive or inconclusive. Potency is the fitted concentration of half-maximal effect.
SMILES,Abeta yeast res,aSyn rescue,TDP-43 yeast inh,Mito fusion yeast,FUS suppressor
Cc1ccc(N2CCN(C(=O)c3nn(C)c4c3CS(=O)(=O)c3ccccc3-4)CC2)c(C)c1,i,5%,?,11µM*,22µM*!
CN(C)c1ccnc2sc(C(=O)NCc3ccccc3)c(N)c12,i,13µM*,?,23%,i
CCN1C=C(Cc2ccc(OC)cc2)C2=C(C1)C(c1ccc(OC)cc1)C(C#N)=C(N)O2 (stereo not given),i,2%,-5%,9%,35µM*
Cc1ccc(CSc2ncnc3c2cnn3Cc2ccccc2)cc1C,i,-1%,1µM*,7%,i
CC(C)(C)SCCNC(=O)CN(c1ccc(F)cc1)S(C)(=O)=O,i,-6%,-13%,6.3µM*,i
O=[N+]([O-])c1cc(Br)c(Nc2ccccc2)c([N+](=O)[O-])c1,i,6%,3.5µM*,-75%,i
O=C(O)c1ccc(CSc2nnc(-c3ccc(Cl)cc3)o2)cc1,i,-1%,17%,7%,i
CCOc1ccc(NC(=O)CC2C(=O)N(c3ccc(F)cc3)C(=O)N2Cc2ccc(OC)c(OC)c2)cc1 (stereo not given),i,.,8%,.,i
O=C(CSc1ccc(-c2cccs2)nn1)N1CCCCCC1,?,0%,18µM*,-18%,.
CSc1ccc(-c2cc3c(c4c2ccn4C)C2CCC3C2)cc1 (stereo not given),i,3%,0%,.,i
COc1ccc(-c2cc(-c3cc(OC)ccc3O)[nH]n2)cc1,i,6%,25µM*,5%,i
Cc1[nH]c2ccccc2c1C(C[N+](=O)[O-])c1cccs1 (stereo not given),i,19%,?,10%,i
Cc1ccc(-c2nnn(CC(=O)N(CC3CCCO3)C(C(=O)NC3CCCC3)c3ccc(F)cc3)n2)o1 (stereo not given),i,1%,7%,-7%,i
Cc1cc(C)c(C(=O)N2CCCC(Nc3ccc(F)cc3)C2)o1 (stereo not given),i,0%,24%,?,i
COC(=O)c1sccc1NC(=O)Nc1ccccc1C,i,-7%,11µM*,2%,i
CC(O)(c1ccccc1)c1nc(-c2ccncc2)cs1 (stereo not given),i,0%,-13%,.,i
COc1ccc(-c2ccc(C(=O)NCC3CC3)c3occc23)c(C)c1,i,-8%,22µM*,.,i
Cc1ccccc1NC(=O)COc1ccccc1C,i,-8%,0%,3%,i
O=S(=O)(NCCc1ccccc1)c1cnc(Cl)c(Br)c1,i,13%,11µM*,10%,.
COC(=O)CSC1=NS(=O)(=O)c2ccccc21,i,?,?,-4%,.
O=C(COc1c(Br)cc(Br)c2cccnc12)N1CCc2ccccc2C1,i,13µM*,?,?,i
O=C(CSc1ccc(Cl)cc1)N1CCC(c2nc3ccccc3s2)CC1,i,?,25µM*,11%,i
Cc1nc(-c2cccc(NC(=O)c3ccc(Br)o3)c2)cs1,i,-9%,11µM*,5%,i
N#Cc1cccc(S(=O)(=O)N2CCN(c3nc(-c4cccs4)nc4ccccc34)CC2)c1,.,6%,.,.,.
CCOc1cc(C2Sc3ccccc3NC3=C2C(=O)c2ccccc23)ccc1O (stereo not given),i,.,11µM*,.,?
SMILES,Abeta yeast res,aSyn rescue,TDP-43 yeast inh,Mito fusion yeast,FUS suppressor
O=C(NNC(=S)NC(=O)c1ccco1)c1ccc(F)cc1,i,30%,?,-22%,i
COc1ccc2c(c1)OC[C@H]1[C@H]2N2C(=O)c3cc(F)ccc3NC(=O)[C@@]2(C)[C@H]1c1ccccc1,i,8%,20µM*,.,i
O=C(NCC1CCCO1)c1cc2c([nH]c3ccccc32)c(-c2cccc(Cl)c2)n1 (stereo not given),i,0%,20µM*,6%,?
Cc1ccc(-c2nnc(N3CCN(C(=O)COc4cccc(C)c4)CC3)c3ccccc23)cc1,i,0%,4%,13µM*,i
CCOC(=O)N1CCN(C(=O)c2nn(C)c3c2CSc2ccccc2-3)CC1,i,2%,35µM*,3%,i
O=C(OCn1ncc(Cl)c(Cl)c1=O)c1ccc(F)cc1,.,.,.,-22%,.
O=C1C=C(c2ccccc2)OC2(CCCC2)O1,i,.,?,3%,i
O=C(O)CCC(=O)OCCCc1cc2ccccc2c(=O)o1,i,-1%,1%,.,i
CC1CCn2c(nc3cc(C(=O)NCc4ccc(OC(C)C)cc4)ccc32)C1 (stereo not given),i,.,-1%,.,i
COc1ccccc1-c1sc2cc3c(cc2c1C#CCO)OCO3,i,0%,22µM*,?,?
CCOC(=O)[C@H]1[C@H]2COc3ccc(Br)cc3[C@@H]2N2C(=O)N(c3ccccc3)C(=O)[C@@]12C,i,1%,16%,.,?
CCOc1ccccc1NC(=O)CSc1nnnn1C1CCCC1,i,7%,2%,3%,i
COc1ccc(-c2csc(C(O)c3ccc(F)cc3)n2)cn1 (stereo not given),i,2%,35µM*,.,i
O=C(Nc1ccc(Br)cc1)C1CC(c2c(F)cccc2Cl)=NO1 (stereo not given),i,7%,11µM*,-4%,i
COc1ccc(-c2oc3ncn4nc(COc5ccc(C)cc5)nc4c3c2-c2ccc(OC)cc2)cc1,i,.,8%,.,i
COC1=C(OC)C(=O)C(Sc2ccc3ccccc3c2)=CC1=O,i,14µM*,?,.,.
COCCCNc1ccn2nc(-c3ccccc3)cc2n1,?,?,?,.,i
CS(=O)(=O)N1CCN(c2nc(-c3cccs3)nc3ccccc23)CC1,.,1%,.,.,.
COc1ccc(N2CCN(c3nc4ccccc4nc3NS(=O)(=O)c3ccccc3)CC2)cc1,i,-17%,20µM*,-10%,i
COc1ccccc1C(=O)NNC(=O)c1cccc(C)c1,i,-1%,?,-1%,i
Clc1ccc(-c2nc3ccc(Cl)cn3c2Cc2cccc(Cl)c2)cc1,i,-1%,25µM*,.,?
Cc1nn(-c2ccccc2)c2c1N(CCCC(=O)NC(C)c1ccccc1)C(=O)CS2 (stereo not given),i,.,3%,.,i
CCc1nn2c(=O)c(S(=O)(=O)Nc3ccc(Br)cc3F)c(C)nc2s1,i,.,18%,.,i
Cc1onc(-c2ccccc2)c1C(=O)OCC(=O)Nc1ccc(OC(F)(F)F)cc1,i,0%,16µM*,9%,i
Cc1nn(-c2ccc(F)cc2)c(N)c1C1(O)C(=O)Nc2ccccc21 (stereo not given),i,3%,1%,15%,i
